This is an account of results in PubChem BioAssay (NCI).

About 83,000 compounds went through this panel and 20% of them were active in at least one assay; those are over-represented in the sample as a whole.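 Treatment: one concentration, 48 hours, 96-well format. Scoring: percent growth, with anything below 10 considered active.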 Values without a mark were called inactive. Calls of active or inactive are those of the source.

Among the test systems are DU-145 prostate; K-562 leukemia; MALME-3M melanoma; MDA-MB-231 breast; RXF 393 renal; SF-268 CNS; SF-295 CNS; SF-539 CNS; UACC-257 melanoma; M14 melanoma; HCT-15 colon; HT29 colon; SNB-75 CNS; SNB-19 CNS; U251 CNS; SK-MEL-5 melanoma; UACC-62 melanoma; LOX IMVI melanoma; SK-MEL-28 melanoma.
Holding throughout (test): NCI-60 one-dose screen, 48 h (100 = growth as untreated, 0 = no growth, -100 = all killed)
Details in all cases: 10 µM unless noted

In the case of `COc1ccc(/C=C(\C#N)n2nnc3ccc(Cl)cc32)cc1`, the growth was 64.5% with DU-145 prostate; 21.2% in the test with K-562 leukemia; 79.5% in the test with MALME-3M melanoma; 76.1% with MDA-MB-231 breast; 48.7% in the test with RXF 393 renal; 76.1% with SF-268 CNS. Besides, the growth in the test on SF-295 CNS is 85.7%; in the test on SF-539 CNS, 53.2%; in the test with UACC-257 melanoma it was 76.3%; in the test on M14 melanoma, 58.1%; with HCT-15 colon, 38.9%; with HT29 colon, 26.3%. The growth in the test with SNB-75 CNS was 20.4%; with SNB-19 CNS, 55.2%; in the test with U251 CNS it was 61.7%; with SK-MEL-5 melanoma, 81.7%; with UACC-62 melanoma it was 62.3%; in the test with LOX IMVI melanoma it was 56.9%. For the same compound, the growth with SK-MEL-28 melanoma was 71.4%.
Regarding `COc1ccc(/C=N/C2=C(C#N)C(c3ccccc3)c3ccc4ccccc4c3O2)cc1` (configuration not stated), the growth in the test on DU-145 prostate is 25.6%; with K-562 leukemia it was 12.2%; in the test on MALME-3M melanoma, 43.6%; in the test on MDA-MB-231 breast it was 18.7%; with RXF 393 renal, 26%; with SF-268 CNS it was 46.5%. In addition, the growth with SF-295 CNS is 9% (active); with SF-539 CNS it was -8.29% (active); in the test on UACC-257 melanoma it was 48.4%; in the test on M14 melanoma it was 2.72% (active); in the test with HCT-15 colon, 15.8%; in the test with HT29 colon, 6.29% (active). Moreover, the growth was 15.5% in the test on SNB-75 CNS; 24.6% in the test on SNB-19 CNS; 18.5% with U251 CNS; 16.3% in the test with SK-MEL-5 melanoma; 15.8% with UACC-62 melanoma; 29.5% with LOX IMVI melanoma. Further, the growth with SK-MEL-28 melanoma was 41.4%.
As for `O=C(Nc1nc2cc(C(=O)N3CCN(C(c4ccccc4)c4ccccc4)CC3)ccc2o1)c1ccc(NC2CCCCC2)c([N+](=O)[O-])c1`, the growth in the test with DU-145 prostate was 61.9%; with K-562 leukemia, 47%; in the test on MALME-3M melanoma it was 68.7%; with MDA-MB-231 breast, 75%; in the test on RXF 393 renal, 74.9%; in the test on SF-268 CNS it was 58.2%. Also, the growth is 42.1% in the test on SF-295 CNS; 59.9% in the test with SF-539 CNS; 62.2% with UACC-257 melanoma; 58.2% with M14 melanoma; 35.1% in the test with HCT-15 colon; 62.2% in the test with HT29 colon. The growth in the test on SNB-75 CNS was 71.7%; in the test with SNB-19 CNS, 48.3%; with U251 CNS, 32.5%; in the test on SK-MEL-5 melanoma it was 49.7%; in the test on UACC-62 melanoma it was 45.8%; in the test with LOX IMVI melanoma, 45.5%. Further, in the test with SK-MEL-28 melanoma, the growth is 66.5%.
As to `O=C(Nc1ccccc1O)c1ccc(CNC(=O)c2sccc2Nc2ccnc(C(F)(F)F)c2)cc1`, the growth with DU-145 prostate was 46.7%; with K-562 leukemia, 25.1%; in the test on MALME-3M melanoma, -2.09% (active); in the test with MDA-MB-231 breast, 53%; in the test with RXF 393 renal, 47.9%; in the test with SF-268 CNS it was 49.2%. In addition, the growth with SF-295 CNS was 43.6%; in the test on SF-539 CNS, 48.9%; in the test on UACC-257 melanoma, 46.5%; in the test on M14 melanoma, 58.3%; in the test on HCT-15 colon, 47.6%; in the test on HT29 colon, 53%. Also, the growth was 36.9% with SNB-75 CNS; 68.9% in the test with SNB-19 CNS; 40.6% in the test on U251 CNS; 25.1% in the test with SK-MEL-5 melanoma; 27.7% in the test on UACC-62 melanoma; 53.6% with LOX IMVI melanoma. Moreover, the growth with SK-MEL-28 melanoma was 63.6%.
As to `O=C(CSc1nc2ccc([N+](=O)[O-])cc2[nH]1)Nc1ccc([N+](=O)[O-])cc1`, the growth with DU-145 prostate is 31.6%; in the test with K-562 leukemia, 14.3%; in the test with MALME-3M melanoma, 1.83% (active); in the test with MDA-MB-231 breast it was 33.3%; in the test with RXF 393 renal, 29%; in the test on SF-268 CNS, 27%. The growth in the test on SF-295 CNS is 21.2%; in the test with SF-539 CNS it was 41.5%; in the test with UACC-257 melanoma it was 9.35% (active); in the test with M14 melanoma it was 24.5%; with HCT-15 colon, 22.9%; with HT29 colon it was 13.1%. Besides, the growth in the test on SNB-75 CNS was 29.7%; in the test with SNB-19 CNS, 12.4%; in the test with U251 CNS, 13.7%; in the test with SK-MEL-5 melanoma it was -12.7% (active); in the test on UACC-62 melanoma it was 2.77% (active); in the test with LOX IMVI melanoma it was 23.5%. Further, in the test on SK-MEL-28 melanoma, the growth is 30.7%.
In the case of `C/C(Cc1ccc(Cl)cc1)=C(\c1ccc(O)cc1)c1ccc(Cl)cc1`, the growth is 101% with DU-145 prostate; 89.3% with K-562 leukemia; 82.5% in the test with MALME-3M melanoma; 96.6% in the test on MDA-MB-231 breast; 100% in the test on RXF 393 renal; 95% with SF-268 CNS. The growth in the test on SF-295 CNS was 95.1%; in the test on SF-539 CNS, 107%; with UACC-257 melanoma, 98.2%; in the test with M14 melanoma it was 83.7%; in the test on HCT-15 colon it was 85.3%; in the test on HT29 colon it was 90.9%. Moreover, the growth was 94.7% in the test with SNB-75 CNS; 104% in the test with SNB-19 CNS; 102% in the test with U251 CNS; 100% in the test on SK-MEL-5 melanoma; 84.6% in the test on UACC-62 melanoma; 89.9% in the test with LOX IMVI melanoma. In addition, the growth in the test on SK-MEL-28 melanoma was 95.1%.
As for `Cc1cc(N2CCN(CC(=O)Nc3ccc4c(ccn4C)c3)CC2)nc(N2CCCCCC2)n1`, the growth with DU-145 prostate was 94.2%; in the test with K-562 leukemia, 65.6%; with MALME-3M melanoma, 93.6%; in the test with MDA-MB-231 breast, 101%; in the test with RXF 393 renal, 86.2%; with SF-268 CNS, 102%. Further, the growth is 98.9% with SF-295 CNS; 110% in the test on SF-539 CNS; 91.9% in the test with UACC-257 melanoma; 98.7% in the test with M14 melanoma; 79% with HCT-15 colon; 56.9% in the test with HT29 colon. The growth is 90.1% in the test with SNB-75 CNS; 89.1% with SNB-19 CNS; 85.9% in the test with U251 CNS; 92.1% with SK-MEL-5 melanoma; 84.3% in the test with UACC-62 melanoma; 92.8% with LOX IMVI melanoma. For the same compound, the growth in the test on SK-MEL-28 melanoma was 96.9%.
As for `Cc1c2cnccc2c(C)c2c1c1cc(C#N)ccc1n2C`, the growth in the test with DU-145 prostate was 3.34% (active); in the test with K-562 leukemia, -8.24% (active); in the test with MALME-3M melanoma it was -77.4% (active); in the test with MDA-MB-231 breast it was -23.5% (active); with RXF 393 renal, -85.1% (active); with SF-268 CNS it was -8.27% (active). Also, the growth was -11.7% (active) in the test on SF-295 CNS; -61.7% (active) in the test on SF-539 CNS; -29% (active) in the test on UACC-257 melanoma; -83.3% (active) in the test with M14 melanoma; -20.6% (active) in the test on HCT-15 colon; -18.9% (active) in the test on HT29 colon. The growth is -35.8% (active) in the test with SNB-75 CNS; -1.41% (active) in the test with SNB-19 CNS; -10.5% (active) in the test with U251 CNS; -98.7% (active) in the test on SK-MEL-5 melanoma; -52.6% (active) in the test on UACC-62 melanoma; -35.6% (active) in the test with LOX IMVI melanoma. Also, the growth in the test with SK-MEL-28 melanoma is -39.7% (active).
